From PubChem BioAssay (NCATS)
Records with an inconclusive call do not appear. Calls of active or inactive are those of the source. Calls come from the whole dose curve; as a rule, active = well fitted activation curve with a large enough effect; inconclusive = small, poorly fitted or top-dose-only effect; inactive = no such curve, though single readings can be large or run the other way.

Target: Rap guanine nucleotide exchange factor 3 (Homo sapiens) (UniProt O95398)
Assay: Confirmatory qHTS for agonist of cAMP-regulated guanine nucleotide exchange factor 3 (EPAC1) (AID 1645881);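 note: EPAC1 catalysed release of BODIPY-GDP from Rap1B seen as fluorescence loss; 100% = effect of cAMP agonist control; nearly all actives have a fitted effect of over 75% in size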
Conditions: EPAC1 Rap1B BODIPY-GDP exchange fluorescence; series mostly up to 154 µM; activation: at the top concentration

Sequence of Rap guanine nucleotide exchange factor 3 (Homo sapiens) (O95398 whole entry, looked up): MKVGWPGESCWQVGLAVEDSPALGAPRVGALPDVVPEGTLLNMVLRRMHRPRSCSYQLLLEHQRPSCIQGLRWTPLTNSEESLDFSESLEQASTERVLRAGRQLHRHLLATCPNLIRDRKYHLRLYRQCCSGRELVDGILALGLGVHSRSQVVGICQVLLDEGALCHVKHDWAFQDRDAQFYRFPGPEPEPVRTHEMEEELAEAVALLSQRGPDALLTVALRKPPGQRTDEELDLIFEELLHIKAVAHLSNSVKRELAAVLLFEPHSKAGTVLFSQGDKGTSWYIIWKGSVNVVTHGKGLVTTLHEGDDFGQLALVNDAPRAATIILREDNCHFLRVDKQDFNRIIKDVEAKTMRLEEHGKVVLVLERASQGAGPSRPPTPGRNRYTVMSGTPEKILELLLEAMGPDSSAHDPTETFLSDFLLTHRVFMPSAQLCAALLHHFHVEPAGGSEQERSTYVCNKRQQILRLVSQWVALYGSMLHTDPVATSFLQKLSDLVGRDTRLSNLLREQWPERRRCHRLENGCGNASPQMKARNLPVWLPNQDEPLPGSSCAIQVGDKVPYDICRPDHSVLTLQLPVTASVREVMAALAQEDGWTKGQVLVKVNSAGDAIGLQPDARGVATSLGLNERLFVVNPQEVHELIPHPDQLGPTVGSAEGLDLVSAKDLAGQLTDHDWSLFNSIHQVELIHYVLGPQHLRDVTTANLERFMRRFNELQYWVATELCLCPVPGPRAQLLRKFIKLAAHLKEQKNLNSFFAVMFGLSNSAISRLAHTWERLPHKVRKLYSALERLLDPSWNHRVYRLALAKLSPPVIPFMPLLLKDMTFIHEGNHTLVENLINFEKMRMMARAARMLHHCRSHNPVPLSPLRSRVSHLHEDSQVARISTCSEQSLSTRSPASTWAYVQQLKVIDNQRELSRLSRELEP

activation, inactive:
COC1=C/C(=C/c2c(N)n3nc(-c4ccc(C)cc4)sc3nc2=O)C=CC1=O 29.5%, Cc1ccc2oc(=O)c3cnn(CC(=O)NC4CCC(C)CC4)c3c2c1 (stereo not given) -8.88%, CC(=O)NC(c1ccc(Cl)cc1Cl)c1ccc2cccnc2c1O (stereo not given) -13.3%, CCOC(=O)c1c(C)[nH]c(C(=O)C(C)OC(=O)c2ccc(NC(=O)CC#N)cc2)c1C (stereo not given) -5.03%, CC(C)OP(=O)(OC(C)C)C1(NS(=O)(=O)c2ccc(Cl)cc2)C=C(Cl)C(=O)C(Cl)=C1 -1.54%, Cc1cc(Br)c2c(c1)[C@](O)(c1cn(C)c3ccccc13)C(=O)N2C 15.4%, Cc1ccc(C2CC(c3cccs3)=NN2C(=O)c2ccco2)o1 (stereo not given) 23%, C[C@@H]1CCCCCCCCC(=O)OCCN1C(=O)OC(C)(C)C -8.77%, Cc1ccccc1-c1ccc(CN2C(C(C)C)C(=O)N(Cc3cn(CCC4OCCO4)nn3)CCS2(=O)=O)cc1 (stereo not given) 0.603%, CCOC(=O)[C@H]1[C@H]2COc3ccc(C)cc3[C@@H]2N2C(=O)c3cc(F)c(F)cc3NC(=O)[C@@]12C -1.56%, O=C(O)CSc1nnc(COc2cccc3ccccc23)n1Cc1ccccc1 4.52%, O=c1oc2ccccc2n1Cc1ccccc1Cl 14%, CCOC(=O)c1c(CC(C)C)csc1NC(=O)COC(=O)c1ccc(O)cc1 -30.8%, Fc1ccc2c(-c3cccc(C(F)(F)F)c3)c(-c3ccccc3)ncc2c1 -9.37%, O=C(O)c1cc(N/N=C/C=C/c2ccccc2)ccc1Cl 4.54%, NS(=O)(=O)c1ccc(N/N=C/c2ccc(C(=O)O)cc2)c([N+](=O)[O-])c1 -11.2%, O=C(Nc1ccccc1C(=O)Nc1nnc(C(F)(F)F)s1)c1ccccc1Cl -22.6%, COc1cccc(N2CCN(CC(=O)NC(=O)NCc3ccco3)CC2)c1 4.46%, CC(=O)C1=C(O)C2(C)c3c(O)c(C)c(O)c(C(C)=O)c3OC2CC1=O (stereo not given) -21.2%, Fc1ccc2cnc(-c3ccccc3)c(-c3ccc(C(F)(F)F)cc3)c2c1 -11.1%, CCCCC[C@H](C)N1C[C@H](COCc2ccccc2)Oc2cc(N3CCC[C@H]3C(N)=O)ccc2S1(=O)=O -23.7%, COc1cc2c(c(OC)c1OC)C(c1ccccc1C)CC(=O)O2 (stereo not given) 0.426%, O=C(COC(=O)c1c2c(nc3ccccc13)/C(=C\c1ccco1)CC2)NC1CCCC1 9.41%, O=C(O)c1cc(NN=C2c3ccccc3-c3ccccc32)ccc1Cl -6.78%, O=C(Nc1nc2ccccc2c(=O)s1)c1ccc(F)cc1Cl 3.67%, CC(C)CNC(=O)C1(C)CCCCCN1Cc1ccccc1-c1ccccc1 (stereo not given) -6.66%, O=C(O)c1[nH]c2ccccc2c1C(c1cccc(O)c1)c1c(C(=O)O)[nH]c2ccccc12 3.1%, Cn1c2ccccc2c2cc(/C=N/NC(=O)c3cc(O)cc(O)c3)ccc21 21.7%, Cc1ccc(C2CC(c3cccs3)=NN2C(=O)CSc2nc(=O)n3cc(C)ccc3n2)cc1 (stereo not given) -15.5%, Cc1ccc2nc(-c3cccc(Br)c3)c(Cc3ccccn3)n2c1 -19.9%, Oc1ccc(-c2cn3c(n2)SCC3)cc1O 11.5%, Cc1c(C(=O)N2CCCC2)oc2ccc(Br)cc12 8.72%, CCc1cc(=O)oc2cc(C)cc(OCC(=O)N[C@@H](CSCc3ccccc3)C(=O)O)c12 -2.67%, COc1ccccc1/C=C/C=c1\sc2nc(=O)c(Cc3ccccc3)nn2c1=O 1.78%, CCOC(=O)C1=C(C)NC(C)=C(C(=O)OCC)C1C(=O)OCC(=O)NCc1ccc(F)cc1 -2.89%, Cc1noc(C)c1COc1ccccc1C(=O)N(C)Cc1ccc(C(C)(C)C)cc1 -11%, COc1cc(/C=C2\SC(=S)N(NC(=O)c3ccc(O)c(OC)c3)C2=O)ccc1O 8.67%, CCOc1cnc(-c2c(-c3ccccc3Cl)noc2C)o1 -10.8%, COC(=O)C1=CN(Cc2cccs2)C=C(C(=O)OC)C1c1cccc(Cl)c1 10.6%, O=C(Cc1ccc(Br)c2ccccc12)N/N=C/c1ccccn1 -14.2%
